Assays:
Conditions in all cases: concentration: 1 μM, replicates: in singlicate; n = 1
[1] = system: PIM1
[2] = system: PIM2
[3] = system: PIM3
[4] = system: PIP5K1A
[5] = system: PIP5K1C
[6] = system: PIP5K2B
[7] = system: T1, PIP5K2C
T1 construct: gene PIP4K2C

[8] = system: T2, PKAC-alpha
T2 construct: gene PRKACA

[9] = system: T3, PKAC-beta
T3 construct: gene PRKACB

[10] = system: PKMYT1
[11] = system: PKN1
[12] = system: PKN2
[13] = system: PLK1
[14] = system: PLK2
[15] = system: PLK3
[16] = system: PLK4
[17] = system: PRKCD
[18] = system: PRKCE
[19] = system: PRKCH
[20] = system: PRKCI
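Also: KINOMEscan kinase panel screen.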

SMILES | %Inh [1] | %Inh [2] | %Inh [3] | %Inh [4] | %Inh [5] | %Inh [6] | %Inh [7] | %Inh [8] | %Inh [9] | %Inh [10] | %Inh [11] | %Inh [12] | %Inh [13] | %Inh [14] | %Inh [15] | %Inh [16] | %Inh [17] | %Inh [18] | %Inh [19] | %Inh [20]
CCn1c(-c2ccccn2)nc2cnccc21 [SB-736398] | 0% | 0% | 0% | 6% | 34% | 7% | 32% | 92.9% | 6% | 0% | 0% | 11% | 0% | 0% | 0% | 0% | 0% | 10% | 0% | 30%
COc1ccc(CNC(=O)NC2CCN(c3ccnc(Nc4cc(OC)c(OC)c(OC)c4)n3)C2)cc1 (centres unmarked) [GSK1379748] | 7% | 0% | 0% | 36% | 73% | 7% | 87% | 0% | 0% | 3% | 0% | 0% | 0% | 0% | 0% | 19% | 0% | 14% | 0% | 30%
Cc1ccc(-c2cc(-c3c[nH]nc3-c3ccccn3)ccn2)cc1 [GW684088] | 20% | 0% | 2% | 50% | 71% | 8% | 67% | 30% | 0% | 0% | 0% | 0% | 0% | 0% | 0% | 0% | 0% | 16% | 0% | 12%
Nc1ncnc2[nH]c(-c3ccccc3)nc12 [AH5015] | 0% | 0% | 21% | 0% | 29% | 0% | 21% | 1% | 7% | 0% | 0% | 0% | 2% | 16% | 0% | 99.9% | 0% | 14% | 18% | 0%
COc1ccc2nc(-c3cccc(C)n3)nc(Nc3ccncc3)c2c1 [GSK204919] | 0% | 0% | 0% | 4% | 28% | 0% | 0% | 3% | 0% | 1% | 3% | 0% | 0% | 0% | 0% | 0% | 0% | 0% | 30% | 31%
COc1cccc(NC(=O)NC2CCN(c3ccnc(Nc4ccc(F)cc4)n3)C2)c1 (centres unmarked) [GSK1379721] | 9% | 0% | 0% | 38% | 59% | 0% | 0% | 0% | 0% | 0% | 8% | 0% | 7% | 0% | 7% | 3% | 0% | 14% | 0% | 4%
Cc1cccc(-c2nc(Nc3ccncc3)c3ccccc3n2)n1 [GW855857] | 0% | 18% | 0% | 10% | 40% | 0% | 18% | 23% | 30% | 0% | 0% | 0% | 6% | 0% | 0% | 0% | 29% | 0% | 0% | 32%
CS(=O)(=O)c1ccc(-c2c(-c3ncn[nH]3)sc(N3CCOCC3)c2C#N)cc1 | 0% | 0% | 0% | 0% | 0% | 14% | 0% | 0% | 7% | 0% | 17% | 0% | 8% | 8% | 16% | 28% | 41% | 42% | 5% | 24%
CC(C)(C)c1ccc(C(=O)Nc2cn3cc(Cl)ccc3n2)cc1 | 0% | 13% | 0% | 0% | 44% | 0% | 48% | 8% | 0% | 0% | 0% | 1% | 13% | 0% | 1% | 0% | 4% | 13% | 2% | 100%
Fc1cc(Cl)ccc1Nc1ccnc2cc(I)ccc12 [GW551191] | 22% | 0% | 6% | 0% | 30% | 0% | 10% | 0% | 0% | 1% | 17% | 0% | 0% | 0% | 0% | 1% | 0% | 10% | 2% | 16%

From paper PMC5540273 (PLoS ONE, 2017)
